Assay outcomes from PubChem.
eIF4H FP inh = human eIF4H binding inhibitors, primary screen, translation initiation inhibitor project, biochemical, uHTS, fluorescence polarization; eIF4H fluorescence polarization binding assay; inhibition, % at 35 µM; 290,000 tested, 0.94% active; AID 2012, 2009;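 also: calls also rest on retests at 20 µM and on dose response follow-up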
PABP polyA inh = PABP poly(A) RNA binding inhibitors, primary screen, biochemical, fluorescence polarization, uHTS; Polyadenylate-binding protein 1 (Homo sapiens), P11940; inhibition, % at 35 µM; 290,000 tested, 1% active;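 also: calls also rest on retests at 20 µM and on dose response follow-up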
CendR NRP1 mod = modulators of CendR peptide binding to NRP-1, primary screen, biochemical, fluorescence polarization, uHTS | 360,000 tested, 0.85% active | FAM-RPARPAR peptide binding to NRP-1 | Neuropilin-1 (Homo sapiens), O14786 | inhibition, % at 25 µM;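 active = inhibition or corrected inhibition above about 18%, plus a signal ratio from 0.5 to 1.5, limit read from the data, passing the limit was not always enough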
MLLE-PAM2 inh = inhibitors of PABP1 MLLE–PAM2 peptide binding, primary screen, biochemical, fluorescence polarization, FITC-PAM2, GST-MLLE; AID 588489, 2011; 360,000 tested, 0.36% active; inhibition, % at 20 µM; in the data active = inhibition above about 35%, passing the limit was not always enough
Hits are given with their value; 0 = inactive; ? = inconclusive; - = not tested or not shown; + = active, no number; ! = repeats disagree. Rows were chosen to be rich in hits. Some 2.1% of all compounds tested hit in one or more screens of this group. Unless noted, no rule for the calls is given here.

SMILES	eIF4H FP inh	PABP polyA inh	CendR NRP1 mod	MLLE-PAM2 inh
Cc1ccc(-n2[nH]c(C)c(/C=N/Nc3ccc([N+](=O)[O-])cc3[N+](=O)[O-])c2=O)cc1C	0	0	41	0
Nc1nc2ccc(S(=O)(=O)N3CCCCC3)cc2s1	0	0	0	42
O=C(NNS(=O)(=O)c1ccccc1[N+](=O)[O-])c1cc2ccccc2cc1O	0	0	23.3	0
CCCC(=O)N1CCCC1(C)C(=O)N(C)Cc1cccc2ccccc12 (stereo not drawn)	-	-	0	0
CCc1ccc(NC(=S)N2CCN(C)CC2)cc1	0	0	21	0
Cc1ccc2c(c1)sc(C)[n+]2CCCS(=O)(=O)[O-]	0	0	0	47.6
CCOc1ccc(CCNC(=O)COC(=O)c2nccnc2N)cc1OCC	-	-	0	0
CCOc1ccccc1-c1ccc(C(=O)NCc2ccccc2)o1	0	0	27.3	0
COc1cccc(COC(=O)C2CCN(S(=O)(=O)c3ccc(F)cc3)CC2)c1OC	-	-	0	0
CSc1ccccc1NC(=S)Nc1ccc(S(N)(=O)=O)cc1	0	0	0	36
Cc1ccc(S(=O)(=O)N2CCN(C(=O)COC(=O)c3ccc(Cl)nc3)CC2)c(C)c1	-	-	0	0
Cc1nnc(NC(=O)CCC(=O)N2CCN(S(=O)(=O)c3cc([N+](=O)[O-])ccc3C)CC2)s1	-	-	0	0
O=C(Nc1ccc(S(=O)(=O)N2CCOCC2)cc1)c1ccc2c(c1)S(=O)(=O)c1ccccc1C2=O	0	0	0	0
O=C(CCCSc1nc2ccccc2c(=O)[nH]1)c1ccc(F)cc1	83.9	0	0	0
C=CCn1c(SCC(=O)Nc2c(C)cccc2C)nnc1-c1ccncc1	0	0	0	0
Cc1ccc(Sc2nnc(Cc3ccccc3)c3ccccc23)cc1	0	0	0	0
CC(C)c1ccc(O)c(C(=O)c2cnn(-c3ccccc3)c2)c1	-	-	0	0
CC1CCCN(c2nc3ccccc3nc2C(C#N)S(=O)(=O)c2cccs2)C1 (stereo not drawn)	0	0	0	50.6
Cc1ccc(S(=O)(=O)/N=C2\C=C(Nc3ccc(O)cc3)C(=O)c3ccccc32)cc1	-	-	0	0
COc1ccc(C2=C/C(=C\c3ccc(OC(C)=O)cc3)C(=O)O2)cc1	0	0	108	0
O=C(O)c1ccc(CSc2ccccn2)cc1	0	0	0	0
CC(C)c1ccc(O)c(NC(=S)NC(=O)CCc2ccccc2)c1	0	0	0	43
O=C(CCN1CCOCC1)NNC(=O)c1ccc([N+](=O)[O-])cc1[N+](=O)[O-]	-	-	0	0
Cc1cc(C(=O)CSc2nnc(-c3ccncc3)n2-c2ccccc2)c(C)n1C	120	126	0	0
C=CCn1c(SCC(=O)NC2CCCC2)nc2scc(-c3ccco3)c2c1=O	71	26	0	0
SMILES	eIF4H FP inh	PABP polyA inh	CendR NRP1 mod	MLLE-PAM2 inh
Cc1cc2nsnc2c(S(=O)(=O)N2CCN(C)CC2)c1C	0	0	0	0
CC1(C(=O)NCc2ccccc2)CCC(=O)N1CCc1c[nH]c2ccccc12 (stereo not drawn)	-	-	24.1	0
Cc1ccccc1-n1ncc2c1CC(C)(C)CC2NC(=O)CCCN1CCCC1=O (stereo not drawn)	0	0	0	0
CCN(CC)CCNC(=O)c1cc2cc3ccc(OC)cc3nc2o1	0	0	0	0
COC(=O)c1cc(S(=O)(=O)N2CCCCCC2)cn1C	-	-	0	0
O=C1N/C(=C/c2cccn2-c2ccc(F)cc2)C(=O)N1Cc1ccccc1	0	0	0	0
COc1ccc2nc(NC(=O)CSC3=NCCS3)sc2c1	0	0	0	0
Cc1cc(F)ccc1S(=O)(=O)Nc1ccccc1C(=O)NCc1ccccn1	0	0	0	0
COC(=O)c1cccc(NC(=O)CSc2nc(O)c(-c3ccccc3)c(=O)[nH]2)c1	?	37	0	0
S=c1[nH]nc(-c2cc(-c3ccccc3)n[nH]2)n1/N=C/C=C/c1ccco1	102	62	0	0
NC(=O)CC(NC(=O)Cc1ccc(Cl)cc1)c1ccc(N2CCC(Cc3ccccc3)CC2)c([N+](=O)[O-])c1 (stereo not drawn)	0	0	0	0
O=C(Cc1cccc(NC(=O)C2CCN(C(=O)c3ccccc3)CC2)c1)Nc1cccc(C(=O)N2CCCCC2)c1	-	-	0	0
COC(=O)c1cc(F)c(-n2cncn2)c(F)c1	0	0	0	0
CN1CCN(c2ccc([N+](=O)[O-])cc2S(=O)(=O)N2CCOCC2)CC1	0	0	0	0
O=C(CSc1ccc(-c2ccc(F)cc2)nn1)NC1CCCCC1	0	0	19	0
Cc1ccc(NC(=O)NN2CCN(C)CC2)cc1C	0	0	0	0
COc1ccc(C(=O)OCc2c(F)cccc2Cl)cc1S(=O)(=O)N1CCOCC1	-	-	0	0
COc1cccc(C=Cc2nccc3ccccc23)c1OC	-	-	25	0
COCCN(C(=O)/C=C/c1ccccc1)c1nnc(-c2cccnc2)s1	0	9.6	0	0
Cc1cc2nc(-c3cccc(NC(=O)c4ccc(Br)o4)c3)oc2cc1C	+	86	0	0
Nc1nnc(SCc2ccc(Cl)cc2)s1	0	0	25.8	0
CCOCc1cc(C)[nH]c(=O)c1C#N	0	0	0	0
COc1ccc(CNC(=O)CCc2c[nH]c3ccccc23)cc1	0	0	27.0	0
C#CCOCCOCCOCCNc1nc(N2CCN(C(=O)Cn3cc(CCCCN)nn3)CC2)nc(N2CCN(C(=O)Cn3cc(CCCCN)nn3)CC2)n1	0	0	0	0
O=C(c1ccccc1)c1ccc2nc(-c3ccco3)c(-c3ccco3)nc2c1	0	0	0	0
SMILES	eIF4H FP inh	PABP polyA inh	CendR NRP1 mod	MLLE-PAM2 inh
Cc1ccc(C(=O)O)cc1NS(=O)(=O)c1ccc2c(c1)oc(=O)n2C	0	33	0	0
Cc1ccc(C(=O)NCCC(=O)Nc2ccccc2C)cc1	0	0	0	0
COc1ccc2[nH]c3c(=O)n(CCCCC(=O)NCCN4CCCC4)c(=S)[nH]c3c2c1	0	0	0	0
O=C(NC1CC1)C1=C[C@@H](c2ccc3c(c2)OCO3)C[C@@H](OCCCCO)O1	0	0	28	0
O=C(O)c1cccc(NC(=S)NC(=O)c2ccncc2)c1	0	0	0	44
CC(C)Oc1cccc(NC(=O)C2(C)CCCN2C(=O)C(C)C)c1 (stereo not drawn)	-	-	0	0
Cc1ccc(NC(=O)c2ccc3c(c2)S(=O)(=O)c2ccccc2C3=O)cc1S(=O)(=O)N1CCOCC1	0	0	29	0
CCN(CC(=O)NCc1cccs1)C(=O)c1cccc(S(=O)(=O)NCc2ccccc2)c1	-	-	0	0
COCCNS(=O)(=O)c1ccc2c(c1)oc(=O)c1cc(S(=O)(=O)NCCOC)ccc12	0	88	-	-
COc1nc(N)nc(N)c1NS(=O)(=O)c1ccc(C)cc1	0	0	0	0
Cc1cccn2c(=O)c3cc(S(=O)(=O)c4ccc(F)cc4)c(=N)n(Cc4ccco4)c3nc12	83.2	65.2	0	0
Cc1cc(C(F)(F)F)nc(SCC(=O)NC2=NC(=O)C(C)S2)n1 (stereo not drawn)	0	0	0	44.4
Cc1cc(C(=O)O)ccc1-c1ccc(/C=C2\NC(=O)N(Cc3ccc(F)cc3)C2=O)o1	81	68	0	0
Cc1ccc2[nH]c3ccccc3c(=O)c2c1	0	0	0	0
